Reference: PubChem BioAssay (NCATS)
Records with an inconclusive call do not appear. The source made the active and inactive calls. Unless noted, calls come from the whole dose curve; as a rule, active = well fitted curve in the direction sought with a large enough effect; inconclusive = small, poorly fitted or top-dose-only effect, or another doubt; inactive = no such curve, though single readings can be large; an effect the other way counts as inactive or inconclusive.

How the values were obtained:
[1] = Cell Viability - BJ (AID 421; calls by dose curve;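 note: potency is the fitted concentration of half-maximal effect; cells exposed to compound for 40 hours at 37 °C before readout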); details: BJ fibroblast viability, qHTS
Method in brief: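 Luminescent ATP signal (CellTiter-Glo, 20 min at room temperature) served as the read-out of viable BJ cells after 40 hours of compound treatment. Responses were scaled between DMSO and 100 uM tamoxifen, and AC50 values were obtained by Hill modeling.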

[2] = Cell Viability - Jurkat (AID 426;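 active = dose-dependent loss of cell ATP signal giving a full or clear fitted curve, ranked by lower potency value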; note: potency is the fitted concentration of half-maximal effect); details: qHTS
Method in brief: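 Luminescent ATP read-out (CellTiter-Glo, 20 min at room temperature) after 40 hr compound exposure at 37 °C of Jurkat E6-1 cells, 5000/well. Decreased ATP taken as cytotoxicity; AC50 from standard Hill equation.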

[3] = Cell Viability - Hek293 (AID 427;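 active = compounds whose dose-response curve shows a full or clear partial loss of cell viability, called from curve shape rather than a numeric limit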;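 note: potency is the fitted concentration of half-maximal effect; cells exposed to compound for 40 hours at 37 °C before reading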); details: qHTS
Method in brief: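 Luminescent ATP read-out (CellTiter-Glo, 20 min RT) after 40 hr compound exposure at 37 °C in complete medium. Signal normalized to DMSO (basal) and 100 uM tamoxifen (100% inhibition); concentration-response fitted with the standard Hill equation to give AC50.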

[4] = Cell Viability - HepG2 (AID 433; calls by dose curve;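 note: potency is the fitted concentration of half-maximal effect; potency for ATP loss meaning cytotoxicity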); details: qHTS
Method in brief: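 HepG2 cells, 1500 per well, treated 40 hr at 37 °C in complete medium; viability from intracellular ATP by CellTiter-Glo luminescence. Normalized to DMSO and 100 uM tamoxifen; AC50 from Hill fit of qHTS concentration-response.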

[5] = Cell Viability - MRC5 (AID 434; calls by dose curve;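 note: potency is the fitted concentration of half-maximal effect; potency reflects cytotoxicity seen as loss of intracellular ATP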); details: MRC5 lung fibroblast viability, qHTS
Method in brief: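 AC50 values come from Hill-equation fits of intracellular ATP loss, measured by CellTiter-Glo luminescence. Normal lung fibroblasts (MRC5) had 40 hr compound treatment at 37 C, normalized between DMSO and 100 uM tamoxifen.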

[6] = Cell Viability - SK-N-SH (AID 435; calls by dose curve; note: potency is the fitted concentration of half-maximal effect); details: SK-N-SH neuroblastoma cell viability qHTS
Method in brief: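 SK-N-SH neuroblastoma cells (1500/well) treated 40 h at 37 °C in complete medium; viability read as cellular ATP by CellTiter-Glo luminescence. Normalized to DMSO and 100 uM tamoxifen; AC50 from Hill fits of qHTS concentration-response.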

[7] = biological target: Mitogen-activated protein kinase 10 (Mus musculus) (UniProt Q61831); experiment: JNK3 AlphaScreen Assay (AID 530; active = well fitted curve in either direction with a large enough effect, not every such curve was filed as active;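 note: kinase came from lysate of stimulated human HepG2 cells; signal reports phosphorylation of biotinylated GST-cJun 1-79 at Ser73 with 10 µM ATP; % is set by controls: 0 for no effect and ±100 for the full control effect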); details: JNK3 lysate, c-Jun phosphorylation; series mostly up to 57.1 µM
Method in brief: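 Kinase buffer: 20 mM Tris-HCl pH 7.6, 10 mM MgCl2, 1 mM DTT, 0.1 mM Na3VO4, 0.01% Tween-20; ATP 10 uM. Substrate biotin-GST-cJun(1-79), enzyme from activated HepG2 lysates. Detection by Ser73 phospho-antibody AlphaScreen.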

[8] = Cell Viability - N2a (AID 540); details: N2a mouse neuroblastoma cell viability; activity change, negative = cytotoxicity: at 92.2 µM (top of the series);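 note: plate controls were DMSO alone for no effect and tamoxifen control for full effect; nearly all actives have a fitted effect of over 45% in size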
Method in brief: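 N2a mouse neuroblastoma, 1500 cells/well, 5 hr settle; compound 40 hr, 37 °C; CellTiter-Glo 20 min RT; luminescence; Hill-fit AC50.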

[9] = Cell Viability - NIH 3T3 (AID 541); details: NIH 3T3 cell viability, qHTS; activity change, negative = cytotoxicity: at 92.2 µM (top of the series);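 note: plate controls were DMSO alone for no effect and tamoxifen positive control for full effect; nearly all actives have a fitted effect of over 25% in size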
Method in brief: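 qHTS format; 40 hr compound exposure, 37 °C; CellTiter-Glo luminescence (cellular ATP) read-out after 20 min at RT. Decrease in ATP = cytotoxicity; AC50 from standard Hill fit.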

[10] = Cell Viability - HUV-EC-C (AID 542); details: HUV-EC-C endothelial cell viability, qHTS; series mostly up to 92.2 µM; note: % is set by controls: 0 for no effect and ±100 for the full control effect; nearly all actives have a fitted effect of over 35% in size
Method in brief: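 Luminescent ATP read-out (CellTiter-Glo, 20 min room temperature) after 40 hr compound treatment of HUV-EC-C cells at 37 °C. Concentration-response data fitted with the standard Hill equation to give AC50; tamoxifen and doxorubicin served as positive controls.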

[11] = Cell Viability - H-4-II-E (AID 543); details: H-4-II-E rat hepatoma viability; series mostly up to 92.2 µM; note: % is set by controls: 0 for no effect and ±100 for the full control effect; nearly all actives have a fitted effect of over 35% in size
Method in brief: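 qHTS, rat hepatoma H-4-II-E, 1500 cells/well; 40 hr compound exposure, 37 °C; CellTiter-Glo ATP luminescence after 20 min RT; AC50 by standard Hill fit.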

[12] = Cell Viability - SH-SY5Y (AID 544); details: SH-SY5Y neuroblastoma cell viability; viability change, negative = cytotoxic: at 92.2 µM (top of the series); note: nearly all actives have a fitted effect of over 55% in size
Method in brief: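 SH-SY5Y, 1500 cells/well, 5 hr pre-incubation 37 °C; cpd 40 hr 37 °C; CellTiter-Glo 20 min RT; luminescence (ATP) read. qHTS concentration-response, Hill fit → AC50. Tamoxifen, doxorubicin as positive controls.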

[13] = Cell Viability - Renal Proximal Tubule (AID 545); details: renal proximal tubule cells viability, primary cells of rat origin; series mostly up to 91.7 µM; note: nearly all actives have a fitted effect of over 40% in size
Method in brief: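 Rat renal proximal tubule primary cells, 1000/well, exposed to compounds for 40 hr at 37 °C in complete medium; cellular ATP read by CellTiter-Glo luminescence. AC50 from concentration-response fitted with standard Hill equation.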

[14] = Cell Viability - Mesenchymal (AID 546); details: mesenchymal cells viability, qHTS; series mostly up to 91.7 µM;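 note: cells exposed to compound for 40 hours before reading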
Method in brief: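 CellTiter-Glo luminescence (intracellular ATP, 20 min room temperature) after 40 hr compound exposure at 37 °C of 1000 glomerulus-derived human kidney mesenchymal cells/well; AC50 values obtained by fitting qHTS concentration-response data to the Hill equation.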

[15] = Cellular Toxicity (caspase-3) HepG2 (AID 654); details: HepG2 caspase-3 activation, luminescence; series mostly up to 92.2 µM;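 note: cells exposed to compound for 16 hours before reading; 0% = DMSO alone and 100% = caspase signal from 100 µM tamoxifen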
Method in brief: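 Luminescent Caspase-Glo 3/7 readout after 16 hr compound exposure of human hepatocellular carcinoma HepG2 cells at 37 °C; qHTS concentration-response, normalized DMSO = 0%, 100 uM tamoxifen = 100%; AC50 by standard Hill equation.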

[16] = Cellular Toxicity (caspase-3) Jurkat (AID 655); details: Jurkat caspase-3 activation, luminescence; caspase-3 activation: at 92.2 µM (top of the series), DMSO = 0%, tamoxifen = 100%;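 note: cells exposed to compound for 16 h at 37 °C before reading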
Method in brief: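 Jurkat cells (5000/well) in complete medium exposed 16 h at 37 C; caspase-3/7 activity read by Caspase-Glo luminescence after 20 min at room temperature. Normalized to DMSO and 100 uM tamoxifen; AC50 from Hill fits.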

[17] = Cellular Toxicity (caspase-3) HUV-EC-C (AID 656); details: HUV-EC-C cells, caspase-3 activation (apoptosis), vehicle = 0, 100 µM tamoxifen = 100%; series mostly up to 92.2 µM
Method in brief: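 HUV-EC-C cells (1000/well) in complete medium, compound-treated 16 h at 37 °C; caspase-3/7 activity read by Caspase-Glo 3/7 luminescence. Normalized to DMSO (basal) and 100 uM tamoxifen (100%); AC50 from Hill-equation concentration-response fits.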

[18] = Cellular Toxicity (caspase-3) SHSY5Y (AID 657); details: SH-SY5Y caspase-3 activation, DMSO zero, 10 µM staurosporine = 100%; series mostly up to 91.7 µM
Method in brief: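 SH-SY5Y human neuroblastoma cells, 1500/well, exposed to compound for 16 hours at 37 °C in complete medium. Caspase-3/7 activity read by Caspase-Glo luminescence after 1 hr at room temperature, normalized to DMSO and 10 uM staurosporine; AC50 from Hill fit.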

[19] = Cellular Toxicity (caspase-3) BJ (AID 658); details: BJ fibroblasts, luminescence, normalized: DMSO 0%, staurosporine 100%; series mostly up to 91.7 µM
Method in brief: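 Caspase-Glo 3/7 luminescence, read 1 hr after reagent at room temperature, in normal BJ fibroblasts exposed 16 hours at 37 °C. AC50 values from Hill-equation concentration-response, scaled between DMSO basal and 10 uM staurosporine as 100%.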

[20] = Cellular Toxicity (caspase-3) MRC-5 (AID 659); details: MRC-5 cells, luminescence, normalized: DMSO 0%, 10 µM staurosporine 100%; series mostly up to 91.7 µM
Method in brief: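 Luminescent Caspase-Glo 3/7 read-out (1 h, room temperature) after a 16 h, 37 °C compound exposure of MRC-5 lung fibroblasts at 1500 cells/well. Concentration-response AC50 from Hill equation; 0% DMSO, 100% 10 uM staurosporine.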

C=C(C)C(=O)OCC(C)C
inactive: Potency [1] > 92 µM | Potency [2] > 92 µM | Potency [3] > 92 µM | Potency [4] > 92 µM | Potency [5] > 92 µM | Potency [6] > 92 µM | outcome [7] | activity change, negative = cytotoxicity [8] 1.04% | Potency [9] | Potency [10] | Potency [11] | Potency [12] | Potency [13] | Potency [14] | Potency [15] | caspase-3 activation [16] 0.091% | outcome [17] | outcome [18] | outcome [19] | outcome [20]

Cc1ccccc1Br
inactive: Potency [1] > 92 µM | Potency [2] > 92 µM | Potency [3] > 92 µM | Potency [4] > 92 µM | Potency [5] > 92 µM | Potency [6] > 92 µM | outcome [7] | activity change, negative = cytotoxicity [8] -5.14% | Potency [9] | Potency [10] | Potency [11] | Potency [12] | Potency [13] | Potency [14] | Potency [15] | caspase-3 activation [16] -0.129% | outcome [17] | outcome [18] | outcome [19] | outcome [20]

O=[N+]([O-])c1c(Cl)cc(Cl)cc1Cl
inactive: Potency [1] > 92 µM | Potency [2] > 92 µM | Potency [3] > 92 µM | Potency [4] > 92 µM | Potency [5] > 92 µM | Potency [6] > 92 µM | outcome [7] | activity change, negative = cytotoxicity [8] 3.57% | Potency [9] | Potency [10] | Potency [11] | Potency [12] | Potency [13] | Potency [14] | Potency [15] | caspase-3 activation [16] 0.558% | outcome [17] | outcome [18] | outcome [19] | outcome [20]

CCCCC=O
inactive: Potency [1] > 92 µM | Potency [2] > 92 µM | Potency [3] > 92 µM | Potency [4] > 92 µM | Potency [5] > 92 µM | Potency [6] > 92 µM | outcome [7] | activity change, negative = cytotoxicity [8] 4.71% | Potency [9] | Potency [10] | Potency [11] | Potency [12] | Potency [13] | Potency [14] | Potency [15] | caspase-3 activation [16] -1.47% | outcome [17] | outcome [18] | outcome [19] | outcome [20]

CC(=C/C=C/C(C)=C/C=C/C=C(C)/C=C/C=C(C)/C=C/C(=O)O)/C=C/C(=O)O
inactive: Potency [1] > 92 µM | Potency [2] > 92 µM | Potency [3] > 92 µM | Potency [4] > 92 µM | Potency [5] > 92 µM | Potency [6] > 92 µM | outcome [7] | activity change, negative = cytotoxicity [8] -0.984% | Potency [9] | Potency [10] | Potency [11] | Potency [12] | Potency [13] | Potency [14] | Potency [15] | caspase-3 activation [16] -0.472% | outcome [17] | outcome [18] | outcome [19] | outcome [20]
